Measurements as given in PubChem BioAssay (Tox21).
Inconclusive results are not listed. Active and inactive are the calls of the source. Unless noted, the call rests on the fitted dose curve; in most records, active means well fitted curve in the direction sought with a large enough effect in the repeat runs; inconclusive means weak or mixed curves; inactive means no such curve, though single readings can be large; an effect the other way counts as inactive or inconclusive.

Legend:
[1] = qHTS assay for small molecule agonists of the p53 signaling pathway (AID 651631; calls by dose curve; further: nearly all actives have a fitted effect of over 15% in size)
Procedure, shortened: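 Quantitative high-throughput format: 4,000 p53RE-bla HCT-116 cells/well, 5 h pre-incubation, 16 h compound exposure at 37 °C, 2 h room-temperature substrate step, fluorescence intensity measured.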

[2] = qHTS assay for small molecules that induce genotoxicity in human embryonic kidney cells expressing luciferase-tagged ATAD5 (AID 651632); further: nearly all actives have a fitted effect of over 15% in size
Procedure, shortened: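 Increased luciferase signal from ATAD5-tagged reporter cells indicates DNA-damage-driven ATAD5 induction. HEK293T cells are treated for 16 hr at 37C before detection with Amplite.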

[3] = qHTS assay for small molecule agonists of the p53 signaling pathway - cell viability (AID 651633; calls by dose curve;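 further: p53RE-bla HCT reporter cells with a stable beta-lactamase p53 reporter; series mostly up to about 83 µM; nearly all actives have a fitted effect of over 30% in size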)
Procedure, shortened: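 p53RE-bla cells were treated with compound for 16 hours at 37 C. Cytotoxicity was then measured as CellTiter-Glo luminescence after 30 min at room temperature.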

[4] = qHTS assay for small molecules that induce genotoxicity in human embryonic kidney cells expressing luciferase-tagged ATAD5 - cell viability (AID 651634; calls by dose curve; further: nearly all actives have a fitted effect of over 25% in size)
Procedure, shortened: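 Cytotoxicity counterscreen in HEK293T cells bearing an ATAD5-luciferase reporter: live-cell protease activity measured by CellTiter-Fluor fluorescence after 15.5 hr compound exposure.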

[5] = qHTS assay for small molecule disruptors of the mitochondrial membrane potential - cell viability (AID 720634; calls by dose curve;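 further: human HepG2 liver cancer cells; series mostly up to about 83 µM; nearly all actives have a fitted effect of over 20% in size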)
Procedure, shortened: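 After overnight attachment at 37 C, HepG2 cells received compound or DMSO vehicle for 1 hr. Viability is then taken from ATP-driven luminescence following a 30 min room-temperature CellTiter-Glo step.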

[6] = qHTS assay to test for compound auto fluorescence at 535 nm (green) in HepG2 cells (AID 720675)
[7] = qHTS assay to test for compound auto fluorescence at 460 nm (blue) in HEK293 cells (AID 720678)
Procedure, shortened: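 Triamterene serves as the blue fluorophore standard. Compound signal at 405/460 nm is read in HEK293 wells (2,000 cells, 10% dialyzed FBS) after overnight treatment at 37C.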

[8] = qHTS assay to test for compound auto fluorescence at 590 nm (red) in HEK293 cells (AID 720679)
Procedure, shortened: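 We plated HEK293 cells in 10% dialyzed FBS medium, let them adhere for 4-5 hr, then added 23 nL compound. Overnight at 37C and 5% CO2 preceded fluorescence measurement at 540/590nm.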

[9] = qHTS assay to test for compound auto fluorescence at 535 nm (green) in HEK293 cells (AID 720680)
[10] = qHTS assay to test for compound auto fluorescence at 460 nm (blue) in HEK293 cell free culture (AID 720681)
Procedure, shortened: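 Compounds were added to cell-free DMEM with 10% FBS and fluorescence read directly. The blue channel used 405 nm excitation and 460 nm emission, with triamterene as the reference fluorophore.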

[11] = qHTS assay to test for compound auto fluorescence at 535 nm (green) in HEK293 cell free culture (AID 720682)
Procedure, shortened: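 Measurement is a direct plate read of green fluorescence (485 nm in, 535 nm out) after compound addition to serum-supplemented DMEM lacking cells, with fluorescein used to express intensities.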

[12] = qHTS assay to test for compound auto fluorescence at 590 nm (red) in HEK293 cell free culture (AID 720683)
Procedure, shortened: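 Cell-free wells of DMEM with 10% FBS received compound, and intrinsic fluorescence was read at excitation/emission 540/590 nm. Values expressed as equivalence to Rose Bengal sodium.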

[13] = qHTS assay to test for compound auto fluorescence at 590 nm (red) in HepG2 cell free culture (AID 720684)
Procedure, shortened: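 Compound was pinned into wells holding MEM with 10% FBS and no cells, and red fluorescence was read at Ex/Em 540/590 nm. Signal is expressed as auto fluorescence equivalency relative to Rose Bengal sodium.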

[14] = qHTS assay to test for compound auto fluorescence at 460 nm (blue) in HepG2 cell free culture (AID 720685)
Procedure, shortened: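 Compound (23 nL) or DMSO pinned into cell-free MEM with 10% FBS; blue fluorescence read at 405/460 nm excitation/emission, expressed as auto-fluorescence equivalency to triamterene.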

[15] = qHTS assay to test for compound auto fluorescence at 535 nm (green) in HepG2 cell free culture (AID 720686)
[16] = qHTS assay to test for compound auto fluorescence at 460 nm (blue) in HepG2 cells (AID 720687)
Procedure, shortened: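 HepG2 cells in MEM with 10% FBS, attached overnight at 37 C, were exposed to compound or DMSO for 1 hr at 37 C, 5% CO2. Blue fluorescence was read at 405/460 nm, with triamterene as reference fluorophore.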

[17] = target: Glucocorticoid receptor (Homo sapiens) (UniProt P04150); assay: qHTS assay to identify small molecule agonists of the glucocorticoid receptor (GR) signaling pathway (AID 720691; active means well fitted activation curve with a large enough effect in the signal ratio in the repeat runs, not every such curve was filed as active; the % refers to the signal ratio)
Chain of Glucocorticoid receptor (Homo sapiens) (P04150 whole entry, looked up): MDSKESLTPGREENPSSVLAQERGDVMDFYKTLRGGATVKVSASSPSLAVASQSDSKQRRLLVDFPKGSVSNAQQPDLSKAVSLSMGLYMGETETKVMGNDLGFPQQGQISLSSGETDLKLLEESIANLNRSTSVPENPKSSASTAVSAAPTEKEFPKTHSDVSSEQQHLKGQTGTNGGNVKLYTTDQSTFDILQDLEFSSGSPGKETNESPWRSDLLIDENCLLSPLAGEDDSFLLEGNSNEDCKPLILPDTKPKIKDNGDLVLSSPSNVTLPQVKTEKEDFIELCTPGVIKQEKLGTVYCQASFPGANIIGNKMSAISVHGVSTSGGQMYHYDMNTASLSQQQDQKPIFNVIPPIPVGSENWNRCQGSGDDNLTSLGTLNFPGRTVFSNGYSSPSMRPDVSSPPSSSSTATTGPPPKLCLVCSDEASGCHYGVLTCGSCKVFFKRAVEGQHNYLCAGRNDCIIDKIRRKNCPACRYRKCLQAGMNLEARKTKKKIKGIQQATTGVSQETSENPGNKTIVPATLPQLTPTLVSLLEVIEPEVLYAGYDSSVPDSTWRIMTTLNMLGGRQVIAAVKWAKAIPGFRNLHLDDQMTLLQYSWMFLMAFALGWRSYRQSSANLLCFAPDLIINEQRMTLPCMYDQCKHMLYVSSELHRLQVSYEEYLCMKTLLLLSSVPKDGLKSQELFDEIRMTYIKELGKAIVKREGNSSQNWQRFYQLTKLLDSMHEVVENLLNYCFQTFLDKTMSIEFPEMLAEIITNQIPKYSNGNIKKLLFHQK
Procedure, shortened: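 Agonist mode in a HeLa line carrying a GRE-controlled beta-lactamase reporter. Compounds act for 18 h at 37 C before a 2 h room-temperature FRET substrate step and fluorescence reading.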

[18] = target: Glucocorticoid receptor (Homo sapiens) (UniProt P04150); assay: qHTS assay to identify small molecule antagonists of the glucocorticoid receptor (GR) signaling pathway (AID 720692; active means well fitted inhibition curve with a large enough effect in the signal ratio in the repeat runs, not every such curve was filed as active; the % refers to the signal ratio)
Procedure, shortened: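 Cells plated, rested 4 h at 37 C/5% CO2; compounds in DMSO pin-transferred; dexamethasone added to 5 nM final; 18 h at 37 C; B/G FRET substrate added, 2 h room temperature; fluorescence measured.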

[19] = qHTS assay to test for compound auto fluorescence at 590 nm (red) in HepG2 cells (AID 720674)
Procedure, shortened: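 HepG2 cells, 2,000 per well in MEM with 10% FBS, attached overnight at 37 C, then got 23 nL compound or DMSO. After 1 hr at 37 C, 5% CO2, red fluorescence was read at 540/590 nm against Rose Bengal sodium as reference.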
On the % scale 0 is the no-effect control and ±100 the full control effect.

COC(=O)c1ccc2cc(C(=O)OC)ccc2c1
inactive: Potency [1] | Potency [2] | Potency [3] | Potency [4] | Potency [5] | fluorescence, % of fluorescein control [6] -0.0327% [at 18.6 µM] | fluorescence, % of triamterene [7] -0.0093% [at 18.6 µM] | fluorescence, % of fluorescent control [8] 0.496% [at 18.6 µM] | fluorescence, % of fluorescein [9] -0.0047% [at 18.6 µM] | fluorescence, % of fluorescent control [10] -0.109% [at 18.6 µM] | activity change [11] -0.0115% [at 18.6 µM] | fluorescence, % of fluorescent control [12] 0.0914% [at 18.6 µM] | fluorescence, % of Rose Bengal [13] 0.0402% [at 18.6 µM] | fluorescence, % of fluorescent control [14] -0.114% [at 18.6 µM] | fluorescence, % of fluorescein control [15] -0.0122% [at 18.6 µM] | fluorescence, % of fluorescent control [16] 0.0678% [at 18.6 µM] | Potency [17] | Potency [18]

Cc1ncc(CO)c(CN)c1O
inactive: Potency [1] | Potency [2] | Potency [3] | Potency [4] | Potency [5] | outcome [19] | outcome [6] | outcome [7] | outcome [9] | outcome [10] | outcome [11] | outcome [12] | outcome [13] | outcome [14] | outcome [16]

C[C@@H](N)C(=O)O
inactive: Potency [1] | Potency [2] | Potency [3] | Potency [4] | Potency [5] | outcome [7] | outcome [8] | outcome [9] | outcome [10] | outcome [11] | outcome [13] | outcome [14] | outcome [15] | outcome [16] | Potency [17] | Potency [18]

CCOC(=O)C1CC(=O)C(=C(O)C2CC2)C(=O)C1 (stereo not given)
inactive: Potency [1] | Potency [2] | Potency [3] | Potency [4] | Potency [5] | outcome [6] | outcome [7] | outcome [8] | outcome [9] | outcome [10] | outcome [11] | outcome [12] | outcome [13] | outcome [14] | outcome [15] | outcome [16] | Potency [17] | Potency [18]

Cc1cc(NS(=O)(=O)c2ccc(N)cc2)nc(C)n1
inactive: Potency [1] | Potency [2] | Potency [3] | Potency [4] | Potency [5] | outcome [19] | outcome [6] | outcome [7] | outcome [8] | outcome [9] | outcome [10] | outcome [11] | outcome [12] | outcome [13] | outcome [14] | outcome [16]

CC/C=C\CCOC(=O)C(C)C
inactive: Potency [1] | Potency [2] | Potency [3] | Potency [4] | Potency [5] | outcome [19] | outcome [7] | outcome [8] | outcome [9] | outcome [10] | outcome [11] | outcome [12] | outcome [13] | outcome [14] | outcome [15] | Potency [17]

Cc1ccsc1C(=CCCN1CCC[C@@H](C(=O)O)C1)c1sccc1C
inactive: Potency [1] | Potency [2] | Potency [3] | Potency [4] | Potency [5] | outcome [19] | outcome [6] | outcome [7] | outcome [8] | outcome [9] | outcome [10] | outcome [11] | outcome [12] | outcome [13] | outcome [15] | outcome [16]

COC(C)CCO (stereo not given)
inactive: Potency [1] | Potency [2] | Potency [3] | Potency [4] | outcome [19] | outcome [6] | outcome [7] | outcome [8] | outcome [9] | outcome [10] | outcome [11] | outcome [12] | outcome [13] | outcome [14] | outcome [15]
